# PP5 primary: PP5 phosphatase inhibitors, primary screen, biochemical, fluorescence | Serine/threonine-protein phosphatase 5 (Homo sapiens), P53041 | inhibition, % at 6.7 µM | 320,000 tested, 0.18% active | AID 1987, 2009 | purified PP5c, OMFP substrate fluorescence;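 active = inhibition above the campaign's mean inhibition across all tested compounds plus 3 SD, cut at about 9.5% in these data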;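 note: 0% = DMSO only and 100% = 100 µM cantharidin control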
# CSC inhib: cancer stem cell viability inhibitors, primary screen, luminescence; cancer stem cell-like cells viability; 300,000 tested, 1.1% active; AID 2717, 2010; inhibition, % at 7.5 µM; in the data active = inhibition above about 75%; tested in HMLE shEcad cells
# SKKanGAS inh: S. pyogenes SKKanGAS growth inhibitors in kanamycin, primary screen, streptokinase expression inhibitor project, SKKanGAS strain, BacTiter-Glo luminescence | 6 h | inhibition, % at 7.5 µM | 300,000 tested, 1.3% active;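 active = mean replicate score, as percent of positive control median, at least 50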;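 note: strain carries kanamycin resistance gene driven by streptokinase promoter and grows in 40 µg/ml kanamycin; loss of luminescence reflects streptokinase promoter inhibition or plain growth inhibition; 0% = median of DMSO wells and 100% = positive control at its reference dose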
# Beta apoptosis: inhibitors of cytokine-induced beta cell apoptosis, primary screen, luminescence; INS-1E cytokine-induced death, ATP luminescence, 48 h; percent of positive-control rescue, neutral wells zero; protection from apoptosis, % (no concentration beside the values); 300,000 tested, 0.8% active;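 active = Every replicate reaches about 75%, or at least half do and their mean reaches it too, limit read from the data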;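 note: 0% = cytokine-treated negative control wells and 100% = positive control rescue; higher means more ATP so stronger rescue from cytokine killing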
# PP1 inh: PP1-alpha phosphatase inhibitors, primary screen, counter-screen for PP5 inhibitor project, biochemical, fluorescence, OMFP substrate, single point | inhibition, % at 6.7 µM | 320,000 tested, 0.9% active | Serine/threonine-protein phosphatase PP1-alpha catalytic subunit (Homo sapiens), P62136 | purified PP1alpha;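 active = inhibition above the mean inhibition of all tested compounds plus 3 SD, computed separately for each screening campaign, cut at about 15% in these data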
# Target sequence (P62136 whole entry, looked up): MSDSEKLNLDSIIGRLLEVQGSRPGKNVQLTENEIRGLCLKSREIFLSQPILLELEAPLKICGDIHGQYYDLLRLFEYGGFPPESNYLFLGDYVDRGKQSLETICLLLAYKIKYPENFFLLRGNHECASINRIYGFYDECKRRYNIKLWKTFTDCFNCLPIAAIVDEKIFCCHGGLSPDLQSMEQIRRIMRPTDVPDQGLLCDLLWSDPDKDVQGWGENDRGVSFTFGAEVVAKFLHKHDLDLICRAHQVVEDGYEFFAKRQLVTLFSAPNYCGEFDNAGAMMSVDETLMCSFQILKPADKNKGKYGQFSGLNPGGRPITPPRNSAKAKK
# PP1 confirm: PP1 phosphatase inhibitors, confirmation, biochemical, fluorescence, OMFP substrate, triplicate; shares compounds with PP1 inh; purified PP1alpha; inhibition, % at 6.7 µM; 1,900 tested, 52% active; AID 2358, 2010;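 active = mean PP1 inhibition above a set limit taken from the earlier primary screen, cut at about 15% in these data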
# PP5 inh counter: PP5 phosphatase inhibition by PP1 hits, confirmation, counter-screen for PP1 inhibitor project, biochemical, fluorescence, triplicate | shares compounds with PP1 inh | purified PP5c, OMFP fluorescence | inhibition, % at 6.7 µM | 1,900 tested, 4% active | AID 2360, 2010;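 active = mean PP5 inhibition over triplicate wells above about 9.5% taken from the earlier PP1 screen, limit read from the data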
# Starred values were filed as active, the others as inactive; ? = inconclusive; . = not tested or not shown. Only some compounds are listed: those with a hit (about 3.1% of all), similar ones and a draw of the others.
SMILES,PP5 primary,CSC inhib,SKKanGAS inh,Beta apoptosis,PP1 inh,PP1 confirm,PP5 inh counter
O=c1c(C=NCCCn2ccnc2)c(-c2ccccc2)[nH]n1-c1nc2ccccc2s1,4.6,-9.5,6.1,-7.0,29.1*,2.2,-1.2
O=C(N/N=C/c1cccnc1)c1cccc(NC(=O)c2cccc(Br)c2)c1,4.0,.,1.7,2.0,3.8,.,.
O=C(O)c1cc(-c2ccc(Cl)cc2)n(-c2ccc(F)cc2)n1,0.3,4.5,-4.9,-2.9,46.9*,37.2*,-2.5
O=C(COc1ccc(Nc2ccccc2)cc1)Nc1ccncc1,4.1,13.2,-28.4,.,-3.4,.,.
CCNS(=O)(=O)c1ccc2nc(NC(=O)/C=C/c3cc(OC)c(OC)c(OC)c3)sc2c1,2.9,45.4,0.2,2.3,21.1*,19.9*,-4.8
O=[N+]([O-])c1cccc(S(=O)(=O)Nc2nc3ccccc3nc2Nc2cccc(S(=O)(=O)N3CCCCC3)c2)c1,.,.,24.6,.,.,.,.
Cc1ccc(C2(C)NC(=O)N(CC(=O)Nc3nc(-c4ccccn4)cs3)C2=O)cc1 (stereo not given),2.0,-11.0,8.8,.,25.6*,42.9*,4.7
O=C(Cc1csc(NC(=O)Nc2ccc(Cl)cc2)n1)NC1CCCC1,3.9,-4.1,15.7,1.3,24.3*,18.9*,-2.7
C#CCOCCOCCOCCNc1nc(N2CCN(C(=O)CCCCCCCCCCNC(=O)[C@H](CCCCN)n3cc(C[C@@H](C)CC)nn3)CC2)nc(N2CCN(C(=O)CCCCCCCCCCNC(=O)[C@@H]([C@H](C)O)n3cc(C)nn3)CC2)n1,5.3,18.6,.,98.8*,60.9*,47.3*,4.4
Cc1ccc(S(=O)(=O)N2CCN(c3nc(CN4CCCC4)nc4sc(C)c(C)c34)CC2)cc1,-1.7,7.6,.,7.0,18.9*,4.1,-0.1
CNc1ccc(Cl)cc1C(N)=O,2.1,-16.0,0.7,-3.1,-1.8,.,.
CCCCC(=O)NC(c1cccs1)c1cc(Cl)c2cccnc2c1O (stereo not given),-1.4,120.0*,66.9*,94.5*,19.5*,24.4*,-4.0
COCCn1c(SCC(=O)N2CCc3ccccc3C2)nc2cc(Cl)ccc2c1=O,1.4,-8.4,2.6,-10.8,3.6,.,.
Cc1ccc(-c2csc(Cc3nc(-c4ccc5c(c4)CCC(=O)N5)cs3)n2)cc1,3.9,-5.2,70.7*,9.1,36.1*,16.3*,-2.4
COC(=O)c1ccc(CNC(=O)CCNC(=O)c2ccco2)cc1,6.5,.,.,0.4,-4.8,.,.
O=C(NNc1nc2c(F)cccc2s1)c1cc(=O)c2ccccc2o1,0.2,9.3,28.7,-1.1,3.4,.,.
Cc1cc(C)n(CC(=O)O)c(=O)c1[N+](=O)[O-],0.1,.,.,-1.5,-0.3,.,.
O=C(c1ccc(Cl)c(Cl)c1)N1CCC(=O)N(C(COCc2cccc(Cl)c2)Cc2ccccc2)CC1 (stereo not given),4.4,44.6,32.6,14.2,19.9*,9.3,0.8
CCCCCC(=O)Cc1cc(O)cc2c1C(=O)Oc1cc(O)c(C(=O)O)c(CCCCC)c1O2,6.7,51.2,71.3*,-3.4,28.9*,37.5*,3.2
O=C(Nc1nc(-c2ccccn2)cs1)Nc1ccc(F)cc1F,2.1,-13.7,89.9*,77.0*,38.2*,41.9*,-1.0
COc1ccc(C)cc1S(=O)(=O)N1CC(C)OC(C)C1 (stereo not given),-0.1,1.8,-1.1,-0.8,-1.2,.,.
COCCCNC(=O)CCCn1c(=O)c2ccccc2n(Cc2cccc([N+](=O)[O-])c2)c1=O,-0.7,-16.5,-5.9,-10.6,-1.2,.,.
O=S(=O)(NCc1ccccc1)c1ccccc1Br,3.0,3.0,-0.2,-3.4,1.7,.,.
O=C1CC(=O)N(CCNc2ncc(C(F)(F)F)cc2Cl)C(=O)N1,2.7,-24.3,-5.8,.,28.7*,-2.5,-1.1
COCCn1c(SCC(=O)Nc2cccc(NC(C)=O)c2)nc2c([nH]c3ccccc32)c1=O,1.2,17.1,-0.6,-1.3,-2.3,.,.
SMILES,PP5 primary,CSC inhib,SKKanGAS inh,Beta apoptosis,PP1 inh,PP1 confirm,PP5 inh counter
Cc1oc2cc3oc(=O)c(CCC(=O)NCCN4CCOCC4)c(C)c3cc2c1C,3.4,-9.0,2.3,8.0,-1.0,.,.
COc1cc(C)nc(NCc2ccccc2)n1,2.2,-6.6,-0.3,-4.8,-0.2,.,.
COc1cc(C(=O)N(c2ccc(C)c(C)c2)C2C=CS(=O)(=O)C2)cc(OC)c1OC (stereo not given),-0.1,-4.6,4.2,-0.8,-6.2,.,.
CCOC(=O)N1CCN(S(=O)(=O)N2CCCC(C(=O)NCCc3ccc(OC)c(OC)c3)C2)CC1 (stereo not given),0.6,-11.0,-0.9,-1.5,0.0,.,.
CC(C)C(=O)Nc1ccc(C(=O)Nc2ccc(Br)cc2F)cc1,-0.6,-11.6,5.5,10.9,-1.1,.,.
CCCn1c(=O)c(C(=O)Nc2ncccc2C)c(O)c2ccccc21,3.4,.,54.6*,-0.1,24.2*,20.9*,-5.2
Cc1ccc(C(=O)N/C(=C\c2ccc(-c3cc(Cl)ccc3Cl)o2)C(=O)NCc2cccnc2)cc1,1.7,-9.4,26.6,-3.3,18.4*,16.3*,3.4
Cc1cccc(NC(=O)COc2ccc(/C=C\c3[nH]c(=O)[nH]c(=O)c3[N+](=O)[O-])cc2)c1,2.4,-6.8,-1.0,-0.6,10.7,.,.
O=C(O)c1c[nH]c2ccc(S(=O)(=O)N3CCN(c4ccc(F)cc4)CC3)cc2c1=O,0.1,7.7,0.6,-9.2,43.6*,32.0*,-3.7
Cc1ccc(S(=O)(=O)N2[C@@H](c3ccc(F)cc3)C(C(=O)O)=CC[C@H]2c2ccc(C(C)C)cc2)cc1,3.7,-4.7,.,-3.5,19.4*,11.8,2.6
N#Cc1ccc(-c2ccco2)nc1SCC(=O)c1ccc(Cl)cc1,0.7,1.0,-1.6,-2.5,26.2*,6.8,-3.1
Cc1ccccc1/C=C/c1nc2ccccc2c(=O)[nH]1,0.0,64.5,-3.1,2.1,20.1*,18.0*,-1.6
CCOC(=O)c1c(C)nsc1NC(=O)C1CCCCC1,2.9,11.9,10.8,-5.7,1.7,.,.
Cc1onc(-c2ccccc2)c1C(=O)NC(=S)NNC(=O)c1cc(-c2ccc(F)cc2)n[nH]1,1.8,30.9,119.2*,27.4,28.6*,22.2*,-1.1
COc1cc(/C=C/C(=O)Nc2nc3ccc(S(=O)(=O)NC(C)C)cc3s2)cc(OC)c1OC,2.0,-5.5,12.6,1.5,25.0*,32.5*,-5.9
N#C/C(=C/c1cn(-c2ccccc2)nc1-c1cccc(OCc2ccc(F)cc2)c1)C(=O)NCCCn1ccnc1,5.1,99.5*,?,-1.2,22.4*,8.0,-2.6
Cn1c(C(=O)N2CCN(c3nc4ccccc4s3)CC2)cc2sccc21,1.8,.,8.4,-12.7,0.7,.,.

# Screening data: PubChem, several laboratories
